# Data as given in ChEMBL document CHEMBL3988442, “University of Dundee, Small-Polar-MMV Screening Library” (2021).
# For some assays here: Entries with a potency or affinity are not part of this list.
# How the values were obtained:
# Parameters in all cases: scale not given: direction of the effect not stated beside the values
# [1] = target: Protein translocase subunit SecA (Escherichia coli (strain K12)) (UniProt P10408); test: Assay to Identify E. coli SecA ATPase Inhibitors; assay type: functional; settings: 30 µM
# [2] = target: T1, Ubiquitin-activating enzyme e1, putative (Leishmania donovani (strain BPK282A1)) (UniProt E9BSI1); test: Leishmania donovani Ubiquitin Activating Enzyme (LdE1); assay type: functional; settings: 30 µM
# T1 sequence (whole entry): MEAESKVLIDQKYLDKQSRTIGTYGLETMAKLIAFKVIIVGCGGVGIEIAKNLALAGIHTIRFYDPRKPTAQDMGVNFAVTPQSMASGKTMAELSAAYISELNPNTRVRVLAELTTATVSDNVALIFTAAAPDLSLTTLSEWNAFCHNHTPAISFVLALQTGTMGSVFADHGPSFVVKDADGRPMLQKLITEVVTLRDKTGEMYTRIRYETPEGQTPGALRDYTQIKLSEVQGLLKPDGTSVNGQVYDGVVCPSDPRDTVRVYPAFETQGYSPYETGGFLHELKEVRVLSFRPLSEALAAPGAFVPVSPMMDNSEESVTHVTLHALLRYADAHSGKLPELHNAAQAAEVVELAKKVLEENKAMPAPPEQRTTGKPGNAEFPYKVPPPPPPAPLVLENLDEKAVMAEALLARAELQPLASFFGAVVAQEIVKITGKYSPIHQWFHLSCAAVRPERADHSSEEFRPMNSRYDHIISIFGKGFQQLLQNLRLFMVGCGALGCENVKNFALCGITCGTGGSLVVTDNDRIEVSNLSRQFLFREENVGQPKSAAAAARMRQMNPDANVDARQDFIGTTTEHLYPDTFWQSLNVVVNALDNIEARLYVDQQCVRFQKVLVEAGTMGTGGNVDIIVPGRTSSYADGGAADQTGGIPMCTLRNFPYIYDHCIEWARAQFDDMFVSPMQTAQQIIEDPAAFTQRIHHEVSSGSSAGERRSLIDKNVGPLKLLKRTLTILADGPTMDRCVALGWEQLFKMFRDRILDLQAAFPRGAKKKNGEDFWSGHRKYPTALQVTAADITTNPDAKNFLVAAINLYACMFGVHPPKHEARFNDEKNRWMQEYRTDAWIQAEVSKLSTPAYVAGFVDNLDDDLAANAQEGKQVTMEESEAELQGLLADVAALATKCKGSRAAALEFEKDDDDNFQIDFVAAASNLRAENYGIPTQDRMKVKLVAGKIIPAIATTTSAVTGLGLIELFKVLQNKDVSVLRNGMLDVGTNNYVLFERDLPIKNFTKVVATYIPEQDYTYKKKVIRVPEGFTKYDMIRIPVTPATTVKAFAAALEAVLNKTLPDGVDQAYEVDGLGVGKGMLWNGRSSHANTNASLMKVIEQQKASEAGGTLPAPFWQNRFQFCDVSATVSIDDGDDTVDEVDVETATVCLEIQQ
# [3] = target: AMP-activated protein kinase, AMPK (Homo sapiens) (UniProt P54646+O43741+P54619+Q9UGJ0+Q9Y478+Q13131+Q9UGI9); test: AMP-dependent Kinase enzyme assay. An in vitro enzyme assay that detects ADP turnover that is directly proportional to AMPK activity. This uses naive AMPK that is activated during the assay with MK-8722; assay type: functional; settings: 30 µM
# [4] = target: Sialic acid-binding Ig-like lectin 9 (Homo sapiens) (UniProt Q9Y336); test: Hs-Siglec9 ALPHAscreen SOP 20170721; settings: 10 µM
# Trypanosoma cruzi = test: Trypanosoma cruzi phosphomannomutase and mannose-1-phosphate guanylyltransferase assay; assay type: functional; settings: 10 µM
# [5] = target: T2, Arginase-2, mitochondrial (Homo sapiens) (UniProt P78540); test: in vitro enzyme assay to detect the production of urea directly proportional to the activity of Arginase II; assay type: functional; settings: 33.3 µM; note: in the data most compounds retested in dose-response had high values
# T2 sequence (whole entry): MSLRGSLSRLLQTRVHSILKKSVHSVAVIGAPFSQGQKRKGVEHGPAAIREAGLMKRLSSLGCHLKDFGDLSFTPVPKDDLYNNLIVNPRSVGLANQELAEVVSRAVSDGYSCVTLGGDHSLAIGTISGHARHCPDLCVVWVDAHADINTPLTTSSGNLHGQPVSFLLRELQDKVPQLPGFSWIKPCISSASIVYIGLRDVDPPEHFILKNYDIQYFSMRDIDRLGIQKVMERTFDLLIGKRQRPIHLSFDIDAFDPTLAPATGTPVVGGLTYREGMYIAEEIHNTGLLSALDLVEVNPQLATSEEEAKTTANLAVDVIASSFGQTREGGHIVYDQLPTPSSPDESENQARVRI
# [6] = target: T3, Proteasome subunit beta (Trypanosoma cruzi) (UniProt O96673); test: Trypanosoma cruzi proteasome chymotrypsin-like activity (TcProtChymo) assay.; note: in the data most compounds retested in dose-response had high values; assay type: functional; settings: 9.37 µM
# T3 sequence (whole entry): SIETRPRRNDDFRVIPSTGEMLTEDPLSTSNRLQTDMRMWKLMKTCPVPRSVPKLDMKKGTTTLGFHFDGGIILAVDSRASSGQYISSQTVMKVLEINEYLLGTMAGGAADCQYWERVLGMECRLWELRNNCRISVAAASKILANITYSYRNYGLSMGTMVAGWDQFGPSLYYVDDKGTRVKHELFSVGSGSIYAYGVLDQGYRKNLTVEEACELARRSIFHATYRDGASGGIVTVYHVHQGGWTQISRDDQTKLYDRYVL
# Homo sapiens = organism: Homo sapiens; test: To identify inhibition of the IFN signalling (Jak-Stat) pathway via expression of an eGFP reporter gene under the control of an IFN-stimulated response element (ISRE) containing MxA promoter.; assay type: functional; settings: 30 µM
# [7] = target: T4, Tyrosyl-tRNA synthetase, putative (Trypanosoma cruzi (strain CL Brener)) (UniProt Q4DSP6); test: Trypanosoma cruzi tyrosyl tRNA synthetase (TcYRS) _High Tyrosine SOP; assay type: functional; settings: 30 µM; note: in the data most compounds retested in dose-response had high values
# T4 sequence (whole entry): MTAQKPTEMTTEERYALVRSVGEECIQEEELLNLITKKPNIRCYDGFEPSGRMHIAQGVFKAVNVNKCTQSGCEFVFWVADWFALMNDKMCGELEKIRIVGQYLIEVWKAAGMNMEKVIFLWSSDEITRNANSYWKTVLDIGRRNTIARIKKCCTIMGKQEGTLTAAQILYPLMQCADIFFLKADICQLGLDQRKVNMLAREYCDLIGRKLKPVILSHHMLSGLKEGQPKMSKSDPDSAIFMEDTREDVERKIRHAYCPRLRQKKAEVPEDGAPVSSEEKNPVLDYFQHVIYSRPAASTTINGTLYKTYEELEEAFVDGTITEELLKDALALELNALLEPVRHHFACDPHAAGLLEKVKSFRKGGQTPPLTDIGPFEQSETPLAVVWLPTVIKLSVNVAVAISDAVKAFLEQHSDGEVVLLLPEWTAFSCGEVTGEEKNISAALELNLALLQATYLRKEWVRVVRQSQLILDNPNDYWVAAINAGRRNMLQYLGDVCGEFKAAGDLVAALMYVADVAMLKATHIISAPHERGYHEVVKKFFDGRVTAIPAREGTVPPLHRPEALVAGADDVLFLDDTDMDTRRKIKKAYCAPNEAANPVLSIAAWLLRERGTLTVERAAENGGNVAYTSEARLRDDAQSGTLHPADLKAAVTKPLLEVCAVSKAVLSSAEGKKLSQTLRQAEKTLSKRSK
# [8] = target: T4, Tyrosyl-tRNA synthetase, putative (Trypanosoma cruzi (strain CL Brener)); test: Trypanosoma cruzi tyrosyl tRNA synthetase (TcYRS) SOP; assay type: functional; settings: 30 µM
# [9] = target: Chromo domain-containing protein 1 (Saccharomyces cerevisiae (strain ATCC 204508 / S288c) (Baker's yeast)) (UniProt P32657); test: ScCHD-1 Enzyme Inhibition Assay; assay type: functional; settings: 30 µM; note: in the data most compounds retested in dose-response had high values
# Chromo domain-containing protein 1 (Saccharomyces cerevisiae (strain ATCC 204508 / S288c) (Baker's yeast)), sequence (P32657 whole entry, the tested form may be a part): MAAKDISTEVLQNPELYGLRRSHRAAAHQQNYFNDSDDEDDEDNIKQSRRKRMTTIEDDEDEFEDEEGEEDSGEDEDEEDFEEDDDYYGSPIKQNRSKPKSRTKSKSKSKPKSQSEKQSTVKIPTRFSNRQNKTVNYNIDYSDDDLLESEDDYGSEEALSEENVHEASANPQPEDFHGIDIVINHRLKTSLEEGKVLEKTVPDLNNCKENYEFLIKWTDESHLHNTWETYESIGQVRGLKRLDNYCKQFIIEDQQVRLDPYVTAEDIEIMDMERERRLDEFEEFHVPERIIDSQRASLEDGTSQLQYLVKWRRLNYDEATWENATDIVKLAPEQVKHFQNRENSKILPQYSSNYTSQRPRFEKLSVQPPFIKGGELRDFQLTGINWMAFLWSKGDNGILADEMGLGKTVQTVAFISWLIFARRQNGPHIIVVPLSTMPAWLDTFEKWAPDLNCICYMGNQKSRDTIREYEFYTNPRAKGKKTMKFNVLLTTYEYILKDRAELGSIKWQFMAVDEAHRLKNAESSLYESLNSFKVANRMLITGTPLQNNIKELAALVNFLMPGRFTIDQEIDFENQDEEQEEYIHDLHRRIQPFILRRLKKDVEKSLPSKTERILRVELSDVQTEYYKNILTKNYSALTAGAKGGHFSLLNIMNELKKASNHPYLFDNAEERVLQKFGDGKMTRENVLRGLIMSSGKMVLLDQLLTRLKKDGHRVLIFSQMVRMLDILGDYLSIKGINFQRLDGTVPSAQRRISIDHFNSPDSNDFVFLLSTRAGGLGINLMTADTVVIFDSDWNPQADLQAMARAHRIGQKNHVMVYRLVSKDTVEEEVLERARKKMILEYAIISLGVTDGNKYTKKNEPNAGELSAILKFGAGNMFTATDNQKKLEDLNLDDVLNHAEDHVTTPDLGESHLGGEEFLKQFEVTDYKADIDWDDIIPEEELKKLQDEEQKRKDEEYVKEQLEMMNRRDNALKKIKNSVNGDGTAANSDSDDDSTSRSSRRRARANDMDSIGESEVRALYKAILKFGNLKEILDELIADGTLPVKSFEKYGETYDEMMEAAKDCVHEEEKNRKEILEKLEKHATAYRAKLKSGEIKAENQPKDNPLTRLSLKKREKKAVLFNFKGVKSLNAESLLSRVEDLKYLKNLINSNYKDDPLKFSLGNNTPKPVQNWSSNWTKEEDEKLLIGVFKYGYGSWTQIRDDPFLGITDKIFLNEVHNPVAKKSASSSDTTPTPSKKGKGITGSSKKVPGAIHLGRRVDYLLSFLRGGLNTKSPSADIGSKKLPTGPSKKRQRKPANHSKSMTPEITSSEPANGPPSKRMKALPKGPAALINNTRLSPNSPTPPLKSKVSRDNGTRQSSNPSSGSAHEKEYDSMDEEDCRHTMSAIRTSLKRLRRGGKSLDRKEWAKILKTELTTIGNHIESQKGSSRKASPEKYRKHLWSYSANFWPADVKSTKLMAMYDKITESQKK
# Protein translocase subunit SecA (Escherichia coli (strain K12)), sequence (P10408 whole entry): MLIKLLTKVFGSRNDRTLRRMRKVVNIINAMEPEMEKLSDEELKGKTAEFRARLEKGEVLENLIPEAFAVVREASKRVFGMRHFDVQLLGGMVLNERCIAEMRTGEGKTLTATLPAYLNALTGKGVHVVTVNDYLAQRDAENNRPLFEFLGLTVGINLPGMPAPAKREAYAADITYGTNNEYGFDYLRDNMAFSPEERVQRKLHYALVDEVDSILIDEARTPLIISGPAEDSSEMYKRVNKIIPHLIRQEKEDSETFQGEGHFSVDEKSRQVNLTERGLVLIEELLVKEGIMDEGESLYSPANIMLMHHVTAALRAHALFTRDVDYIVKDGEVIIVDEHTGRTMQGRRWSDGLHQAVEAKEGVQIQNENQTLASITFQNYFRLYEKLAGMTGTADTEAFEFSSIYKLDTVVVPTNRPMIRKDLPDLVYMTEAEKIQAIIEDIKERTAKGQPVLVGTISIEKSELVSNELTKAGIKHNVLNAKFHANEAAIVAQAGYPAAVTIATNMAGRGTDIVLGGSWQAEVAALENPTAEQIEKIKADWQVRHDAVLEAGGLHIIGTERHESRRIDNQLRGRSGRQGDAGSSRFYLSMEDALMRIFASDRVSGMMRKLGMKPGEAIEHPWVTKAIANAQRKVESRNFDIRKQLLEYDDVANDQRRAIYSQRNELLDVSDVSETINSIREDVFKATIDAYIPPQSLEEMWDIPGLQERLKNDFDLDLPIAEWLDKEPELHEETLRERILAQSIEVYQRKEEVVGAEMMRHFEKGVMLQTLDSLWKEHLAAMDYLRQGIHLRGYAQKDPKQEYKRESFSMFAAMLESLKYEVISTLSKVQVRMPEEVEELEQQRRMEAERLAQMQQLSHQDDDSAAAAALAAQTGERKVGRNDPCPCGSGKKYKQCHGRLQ
# Sialic acid-binding Ig-like lectin 9 (Homo sapiens), sequence (Q9Y336 whole entry): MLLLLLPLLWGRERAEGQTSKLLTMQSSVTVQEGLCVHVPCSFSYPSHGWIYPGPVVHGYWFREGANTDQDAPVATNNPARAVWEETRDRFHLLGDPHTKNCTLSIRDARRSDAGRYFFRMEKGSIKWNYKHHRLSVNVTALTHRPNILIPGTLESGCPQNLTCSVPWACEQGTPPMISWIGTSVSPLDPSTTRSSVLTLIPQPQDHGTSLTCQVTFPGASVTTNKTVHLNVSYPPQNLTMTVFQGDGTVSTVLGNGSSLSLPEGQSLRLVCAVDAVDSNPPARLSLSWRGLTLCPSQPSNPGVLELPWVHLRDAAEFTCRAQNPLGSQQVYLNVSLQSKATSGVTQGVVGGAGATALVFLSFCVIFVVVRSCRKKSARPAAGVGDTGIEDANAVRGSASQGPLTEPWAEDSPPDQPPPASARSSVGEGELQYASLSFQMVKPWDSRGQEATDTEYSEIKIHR
Structure (SMILES),Percent Effect [1],Percent Effect [2],Percent Effect [3],Percent Effect [4],Percent Effect (Trypanosoma cruzi),Percent Effect [5],Percent Effect [6],Percent Effect (Homo sapiens),Percent Effect [7],Percent Effect [8],Percent Effect [9]
O=C(COc1coc(CN2CCCCCC2)cc1=O)c1ccccc1,-5.87%,-7.89%,-1.88%,-6.78%,-3.6%,-1.18%,9.49%,-1.04%,3.19%,0%,72.3%
COCC1CCN(c2cc(C3CN(C)CCO3)nc(C)n2)CC1 (configuration not stated),-3.57%,-5.33%,6.9%,-0.404%,-1.77%,0.233%,2.38%,6.27%,-1.06%,-3.85%,9.94%
COC1CCN(C(=O)Cc2csc(-c3ncccn3)n2)CC1,-1.74%,10.5%,1.3%,6.25%,6.96%,3.83%,9.19%,-15.6%,2.45%,17.1%,-5.39%
CCn1cc(NC(=O)NCC2(N3CCOCC3)CCSC2)cn1 (configuration not stated),-1.63%,13.5%,2.58%,16.6%,1.74%,13.8%,17.2%,-1.24%,6.88%,7.32%,-4.92%
CC1CCN(Cc2cnc(S(=O)(=O)CC3CC3)n2CC2CCCO2)CC1 (configuration not stated),-4.08%,-4.17%,9.77%,0.164%,-3.21%,-2.65%,0.877%,4.06%,-1.05%,-7.69%,5.99%
CC(NC(=O)NCCCN(C)S(C)(=O)=O)c1ccncc1 (configuration not stated),-0.684%,8.86%,5.26%,-2.69%,-2.77%,5.38%,10.8%,1.71%,12.5%,20.2%,-14.2%
O=C(CCCOc1ccc(F)cc1)N1CCCC(n2cccn2)C1 (configuration not stated),-2.63%,13%,4.56%,2.38%,-3.82%,2.74%,6.71%,15.8%,2.86%,11.8%,-14.5%
O=C(NCC(F)(F)F)C1CSCN1S(=O)(=O)c1ccc(F)cc1 (configuration not stated),-4.1%,16.5%,4.27%,-0.453%,1.33%,-4.95%,16.5%,7.19%,13.5%,30.4%,-28%
CC(=O)N1CCN(c2cc(-c3ccccc3)nc3c(C)c(C)nn23)CC1,-6.15%,-11%,-6.13%,6.66%,4.96%,2.4%,16.2%,4.69%,7.29%,8.64%,-7.72%
COc1cccc(-n2c(C)cc(C(=O)NS(C)(=O)=O)c2C)c1,-2.83%,20.2%,-2.25%,-3.1%,-4.63%,2.28%,2.21%,8.44%,6.4%,13.9%,-5.99%
O=C(NC[C@]12COC[C@H]1CN(Cc1nccs1)C2)N1CCCC1,-2.52%,9.33%,4.41%,2.77%,-4.52%,-7.92%,13.5%,-4.41%,2.12%,5.13%,-5.18%
O=C(c1cnco1)N1C[C@@H]2CC[C@H](Oc3ccccc3F)[C@@H]2C1,-8.63%,-6.76%,3.39%,-7.43%,-3.16%,-2.09%,3.74%,25.5%,-4.3%,-9.09%,-6.6%
CCCn1c(C)c(CC(=O)N(C)CCOC)c2c1CC(C)(C)CC2=O,-3.48%,5.2%,0.628%,11.4%,6.59%,-38.6%,3%,-27.9%,6.45%,8.64%,-8.76%
CC(NC(=O)c1nc(=O)[nH][nH]1)c1ccc(OCC2CC2)c(F)c1 (configuration not stated),-5.77%,10.5%,-0.945%,-1.85%,4.58%,-3.55%,4.7%,4.1%,5.32%,10.4%,-13.1%
Cc1ccc(CN(Cc2c[nH]cn2)C2CC(C)(C)NC(C)(C)C2)o1,-2.16%,4.05%,13.8%,0.615%,-9.49%,-1.62%,10.4%,12.1%,4.3%,3.9%,-10.2%
CCN1CCN(C(=O)c2cnn(-c3ccccc3Cl)c2)CC1,-4.44%,5.41%,-8.79%,9.91%,-2.36%,-1.6%,1.62%,10.3%,10.3%,13.6%,-7.79%
O=C(CCCc1cn[nH]c1)N1C[C@@H](CN2CCOCC2)[C@@H](CO)C1,-5.38%,-5.48%,0.507%,-3.16%,-2.74%,-2.27%,4.08%,5.26%,0%,-5%,-2.89%
Cn1nc2c(cc1=O)CN(CCc1nc3ccccc3c(=O)[nH]1)CC2,-4.31%,5.48%,-206%,-0.89%,8.23%,2.27%,17.9%,6.4%,-1.07%,0%,-7.87%
NC(=O)C1CCN(c2nc3nccc(-c4ccccn4)c3c(=O)[nH]2)CC1,-4.8%,18.4%,0.528%,-4.82%,0.0974%,-2.37%,22%,2.93%,8.51%,23.4%,7.17%
C1CC(NCc2nc(C3CC3)no2)CN(Cc2noc(C3CC3)n2)C1 (configuration not stated),-2.33%,24.3%,-2.39%,-3.6%,-6.32%,-12.4%,11.2%,27%,-0.493%,6.17%,-4.12%
Cc1ccoc1-c1nnc(CNCCn2cccn2)o1,-0.597%,22.8%,-3.87%,-12.1%,3.12%,1.52%,7.29%,23.9%,7.39%,24.1%,-15.5%
O=C(c1ccc2c(c1)COC2)N1CCC(Nc2cccnn2)CC1,-4.96%,13%,-6.23%,11.4%,5.06%,-3.56%,1.52%,21.5%,8.74%,24.4%,-7.05%
